Records with an inconclusive call do not appear. Calls of active or inactive are those of the source. The call rests on the fitted dose curve; in most records, active means well fitted inhibition curve with a large enough effect; inconclusive means small, poorly fitted or top-dose-only effect; inactive means flat fitted curve, though single readings scatter. Where a SMILES comes first, the peptide text is derived from it.
test system: HEK293T; assay: qHTS assay to identify novel small-molecules to repurpose for Merkel cell carcinoma treatment (AID 1296009); conditions: MCC and control cell lines, CellTiter-Glo viability, 72 h; at 44.8 µM (top of the series) unless noted; further: nearly all actives have a fitted effect of over 60% in size
Outline: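 Cells were incubated with compound for 72 hr at 37 degree celsius before CellTiter-Glo addition. Luminescence was normalized with no-cell wells as full cytotoxicity and DMSO as baseline.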

Structure (SMILES)	outcome
COc1cc(/C=C/C(=O)O[C@H]2C[C@@H]3C(C(=O)O)=CO[C@@H](O[C@@H]4O[C@H](CO)[C@@H](O)[C@H](O)[C@H]4O)[C@@H]3[C@H]2C)ccc1O	inactive [at 17.4 µM]
CC1(C)C=Cc2c(ccc3c2N=C2C(C)(C)[C@@H]4C[C@]56CCCN5C(=O)[C@@]4(C[C@]23O)NC6=O)O1	inactive [at 17.4 µM]
COC(=O)[C@H](Cc1ccc([N+](=O)[O-])cc1)NC(=O)c1cccc2ccccc12	inactive
Cn1nccc1-c1ccccc1Oc1ccc(S(=O)(=O)Nc2nccs2)cc1C#N	inactive
CSCC1OC(n2cnc3c(N)ncnc32)C(O)C1O (centres undefined)	inactive
CC1CCC2C(C(=O)O)=CC3(O)CC(C)(C)CC123 (centres undefined)	inactive
COc1cccc(CNc2ccc(S(=O)(=O)Nc3nc4ccccc4s3)cc2)c1O	inactive
CC(=O)NC(Cc1ccccc1)C(=O)NC(C(=O)O)C(C)C (stereo not drawn) (Ac-Phe-Val-OH; configuration not given here)	inactive
CC1=C2CC3C(CCC3(C)O)C(C)(O)CC2OC1=O (centres undefined)	inactive
COc1cc(C(CO)CO[C@@H]2O[C@H](CO)[C@@H](O)[C@H](O)[C@H]2O)ccc1O (some centres undefined)	inactive
O=C(O)CC1(O)C(=O)Nc2ccccc21 (centres undefined)	inactive [at 92 µM]
CN(C)C(=O)C(O)C(Cc1ccccc1)NC(=O)c1cc2cc(Cl)ccc2[nH]1 (centres undefined)	inactive
CC(O)C1NC(=O)C2CCCN2C1=O (centres undefined)	inactive [at 92 µM]
CC1(C)OC(=O)CC(O)C2(C)C1CC(=O)C1(C)C2C(O)CC2(C)C(c3ccoc3)OC(=O)C3OC321 (centres undefined)	inactive [at 17.4 µM]
CC(=O)OC1CCC2(C)C(CCC3(C)C2CC=C2C4CC(C)(C)CCC4(C)CCC23C)C1(C)C(=O)O (centres undefined)	inactive [at 17.4 µM]
C=C(CCO)C(=O)OCC1OCC(OC(=O)C(=C)CCO[C@@H]2O[C@H](COC(=O)C(=C)CCO[C@@H]3O[C@H](CO)[C@@H](O)[C@H](O)[C@H]3O)[C@@H](O)[C@H](O)[C@H]2O)C(O)C1O (some centres undefined)	inactive [at 17.4 µM]
CC(C)C1CCC(CO)=CC1/C=C(\CO)C(=O)OCC1(O)CCC(C(C)C)C2C=C(C(=O)O)COC(=O)C21 (centres undefined)	inactive [at 17.4 µM]
O=C(/C=C/c1ccc(O)cc1)OC[C@H]1O[C@H](O[C@@]2(CO)O[C@@H](CO)[C@H](O)[C@H]2O)[C@H](O)[C@@H](O)[C@@H]1O	inactive [at 17.4 µM]
c1ccc2c(Nc3nnc(-c4ccncc4)s3)cccc2c1	inactive
C/C=C/C=C/C=C/C(=O)O[C@@H]1[C@@H](OC)C2=C(C(=O)N(C(CCC(=O)O)C(=O)O)C2)[C@@]2(C)CCCC(C)(C)[C@H]12 (some centres undefined)	inactive [at 17.4 µM]
COC(=O)C1C(O)CCC2CN3CCc4c([nH]c5ccccc45)C3CC21 (centres undefined)	inactive
CC(C)=C1C[C@@]2(C)C(=CC1=O)CC[C@@H](O)[C@@H]2C	inactive
Cc1ccccc1NC(=O)Nc1ccc(CN2C(=O)N([C@@H](CC(C)C)C(=O)N[C@@H](CC(=O)O)c3ccccc3)C(=O)C2(C)C)cc1	inactive
CCOC(=O)C(CCc1ccccc1)NC1CCCN2CCCC(C(=O)O)N2C1=O (centres undefined)	inactive

— PubChem BioAssay (NCATS)
